Source: the supplement of paper PMC12636033
± gives the standard deviation of the averaged measurements. In all, about 33,000 sequences were measured (“E-score (rank enrichment, -0.5 to 0.5)”: median about -0.0068, highest 2% from about 0.24 on). The sample as a whole holds a higher share of the highest values than the screen did.

Test system: muMax20 (Max(13-93) K31hArg/K57hArg, M65Nle)
Assay: PBM 8-mer E-score (E-score (rank enrichment, -0.5 to 0.5)); higher = stronger preferential binding
Protocol: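 Protein binding microarray (universal PBM chip covering all 10-mers in fixed probe flanks) with chemically synthesized human Max(13-93) bHLH-LZ analogs (not full-length Max) bearing noncanonical residues (hArg, Tha, Aib, Nle at 65) and aromatic Cys staples. Read-out per 8-mer (and its reverse complement): E-score (rank-based enrichment, -0.5 to 0.5) and Z-score of median probe intensity.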

Sequence	PBM 8-mer E-score
GAAAACGA	0.0327 ± 0.09
AAGACACA	0.1216 ± 0.00079
ACCAGTTG	-0.0933 ± 0.12
ATATCTTA	0.0954 ± 0.0085
CATGCAAC	0.327 ± 0.012
ACATGTCG	0.189 ± 0.086
CATATAAA	0.329 ± 0.056
AAATAATC	0.0578 ± 0.046
AATAACAC	0.122 ± 0.0046
TAATGCCA	0.142 ± 0.036
ATAAACAC	0.164 ± 0.11
GGGGCACA	0.0581 ± 0.01
ACGTGGCA	0.256 ± 0.033
ACCAGGTG	-0.184 ± 0.13
CCGTGACC	-0.272 ± 0.029
ATCCCGCG	-0.0553 ± 0.1
CCGGTCGC	-0.276 ± 0.027
AGTAGGAC	0.103 ± 0.047
TACTACAA	0.286 ± 0.0027
ATCTACTG	-0.00673 ± 0.085
ACATACAG	0.242 ± 0.017
CGAACCTC	0.00719 ± 0.0044
AATTACAA	0.209 ± 0.066
ACATGTAA	0.249 ± 0.034
ATTGTGGA	0.0503 ± 0.16

Sequence	PBM 8-mer E-score
CTATGCCC	-0.0261 ± 0.02
ACCAATTG	0.211 ± 0.013
ATATTATG	0.276 ± 0.015
GTTTCAAA	0.162 ± 0.01
ATGGTAAC	0.26 ± 0.046
GTAATAAA	0.154 ± 0.041
ATATTACA	0.137 ± 0.011
CGACGTGA	0.124 ± 0.012
ACATGTTC	0.1643 ± 0.00078
AGTTGCAT	0.287 ± 0.067
TAAATGAA	0.114 ± 0.11
CTACTTTA	0.0793 ± 0.013
ACTGTTCC	-0.187 ± 0.12
AAGCAAAT	0.172 ± 0.025
CGGATGCC	-0.075 ± 0.079
GTGAATTA	0.191 ± 0.067
AACCCGCC	-0.0715 ± 0.029
CAATAATC	0.0932 ± 0.028
ATAAGGAC	0.0929 ± 0.069
CCGAAAAG	0.0771 ± 0.15
AACGGCAC	-0.107 ± 0.11
CACATGTC	0.12 ± 0.087
ATTGTAAA	0.244 ± 0.021
ACCACGTA	-0.0417 ± 0.022
CTAGGGAA	0.00576 ± 0.011

Sequence	PBM 8-mer E-score
GAATCCAC	0.0142 ± 0.053
ACGTGTCG	0.237 ± 0.075
AGAGTAAG	0.117 ± 0.059
ACGGCCGG	-0.2416 ± 0.0019
TATGTGAA	0.299 ± 0.074
AAACTATA	0.192 ± 0.05
CTAATATC	0.214 ± 0.06
AGCTTGGG	-0.0797 ± 0.022
AACATATG	0.136 ± 0.027
CGGCCAAA	-0.227 ± 0.024
CATTGACC	0.105 ± 0.047
CAAAACCA	0.0801 ± 0.046
ACTTTAGC	-0.00298 ± 0.1
CATTCGGG	-0.0351 ± 0.075
CATCCATC	0.0727 ± 0.029
CATGTGGA	0.213 ± 0.054
GGGCGCCC	-0.131 ± 0.0098
ACCCACGC	0.109 ± 0.027
AAAACATT	0.127 ± 0.061
ATAAGGTC	0.218 ± 0.028
GGAGAGCC	-0.211 ± 0.032
TCACGTAA	0.0827 ± 0.0065
CTATAAGC	-0.00153 ± 0.018
GGCACAGA	-0.0856 ± 0.03
CCTACACG	0.00955 ± 0.02

Sequence	PBM 8-mer E-score
GGTTTATA	0.051 ± 0.032
ACCAGCCC	-0.112 ± 0.14
CATCCGGC	-0.291 ± 0.032
GGGTTCCA	-0.11 ± 0.023
ATCGCACA	0.0937 ± 0.045
ATATATAA	0.288 ± 0.052
AAAAAAAC	0.236 ± 0.056
AATATTTC	0.209 ± 0.035
AATAACCA	0.076 ± 0.0086
ACACGTCA	0.246 ± 0.006
AAGATAAC	0.172 ± 0.07
ACCCACCC	0.299 ± 0.091
GCCTCGAC	-0.225 ± 0.022
CTCCCAGC	-0.118 ± 0.04
CTTCCCTC	0.0647 ± 0.025
CCTTATTA	0.28 ± 0.04
ATACTTTG	0.107 ± 0.036
ATCACCAG	-0.0679 ± 0.034
AATACATT	0.158 ± 0.021
GACCACAC	0.0455 ± 0.029
AATGAATC	-0.0408 ± 0.034
AATGTCTC	0.00715 ± 0.052
ATGTGTTC	-0.0235 ± 0.019
CTTTCCTA	-0.0321 ± 0.019
CTTTTAGC	0.0351 ± 0.039

Sequence	PBM 8-mer E-score
ATCCTAAG	-0.054 ± 0.025
AGGTCCGC	-0.129 ± 0.034
GAGTGGAA	-0.00431 ± 0.092
CTCTATTC	0.00532 ± 0.064
ATGTGTAG	0.239 ± 0.068
CAAGGATA	0.00143 ± 0.082
ACTTTTGC	0.0617 ± 0.018
GTGTTCTA	0.169 ± 0.024
TCAATCCA	0.105 ± 0.008
CTACTATC	0.132 ± 0.0082
CGGTTCAC	-0.245 ± 0.053
AAGTGTCG	0.0406 ± 0.12
CTTATGGA	-0.0576 ± 0.026
ATACTGAA	0.0687 ± 0.079
CTGTATAA	0.191 ± 0.029
CTCAGTGC	-0.224 ± 0.0089
AAGGATAT	0.247 ± 0.062
ACGTTATA	0.228 ± 0.019
CTCCTAGC	-0.136 ± 0.081
CAAGCCAA	-0.034 ± 0.1
AACATGTC	0.12 ± 0.025
TACAAGAA	0.2 ± 0.064
CGGCTACC	-0.274 ± 0.058
GACATGTC	-0.00641 ± 0.13
ATTAAACG	0.287 ± 0.003

Sequence	PBM 8-mer E-score
AATGACAA	0.241 ± 0.033
CGGACAGC	-0.13 ± 0.064
AATGAATA	0.275 ± 0.093
AAAGGCCG	0.275 ± 0.088
GAGATACA	-0.0288 ± 0.04
TATAGTAA	0.28 ± 0.024
ATAACTAT	0.241 ± 0.0068
AATACACT	0.188 ± 0.042
TAAAACTA	0.239 ± 0.11
GCATGGTA	0.142 ± 0.082
TAAGATTA	0.129 ± 0.04
TACCGGAA	-0.106 ± 0.24
AAACTTGA	0.241 ± 0.0031
ACGTTTGG	-0.00749 ± 0.048
ACCACCGC	-0.0018 ± 0.023
ATACTAAC	0.164 ± 0.066
CCGGTGAC	-0.252 ± 0.12
AACATTGT	0.236 ± 0.013
AATTAATT	0.213 ± 0.015
ATAGAAGC	0.041 ± 0.086
AAAAGCAC	0.162 ± 0.061
CACATGAA	0.219 ± 0.014
AATACATA	0.255 ± 0.074
TGAAATCA	0.102 ± 0.042
ACCGCTTA	-0.0621 ± 0.13

Sequence	PBM 8-mer E-score
AAGCCTAG	0.0589 ± 0.067
CCTACCCC	0.0896 ± 0.026
GAAAACCC	0.11 ± 0.0093
ATAGCGTG	0.161 ± 0.019
ACATGGCG	0.175 ± 0.045
GTATATAA	0.202 ± 0.069
CATAAAAA	0.254 ± 0.044
ATACCTCC	-0.0216 ± 0.038
AACTTCTT	0.155 ± 0.031
CATAACGA	0.0556 ± 0.017
AGCTTGCA	-0.0404 ± 0.11
AGTCGACT	0.176 ± 0.13
GTGGAAAC	0.119 ± 0.033
ATCAAAAG	0.0605 ± 0.033
GAGTGACC	-0.141 ± 0.015
ATCTCTCC	-0.0165 ± 0.16
ACAATACT	0.174 ± 0.049
AATCAACA	0.256 ± 0.032
ATTCACAA	0.247 ± 0.032
ACACTGCC	-0.0509 ± 0.054
CACCGGCA	-0.12 ± 0.023
ATTAATTA	0.258 ± 0.064
